GLP-1R inv ag = qHTS of GLP-1 Receptor Inverse Agonists (Inhibition Mode); AID 624417, 2012; Potency, µM (highest dose often 38.3 µM), for the others: at the highest dose activity change, negative = inhibition, actives largely listed as inhibitors; Glucagon-like peptide 1 receptor (Homo sapiens), P43220; hit rate 1.6% among 410,000; HEK293 GLP-1R CRE-luciferase, luminescence, 24 h; GLP-1R form is constitutively active; further: potency means the concentration at half of the fitted maximal effect; on the % scale 0 is the no-effect control and ±100 the full control effect; nearly all actives have a fitted effect of over 55% in size
Target sequence (P43220 whole entry, looked up): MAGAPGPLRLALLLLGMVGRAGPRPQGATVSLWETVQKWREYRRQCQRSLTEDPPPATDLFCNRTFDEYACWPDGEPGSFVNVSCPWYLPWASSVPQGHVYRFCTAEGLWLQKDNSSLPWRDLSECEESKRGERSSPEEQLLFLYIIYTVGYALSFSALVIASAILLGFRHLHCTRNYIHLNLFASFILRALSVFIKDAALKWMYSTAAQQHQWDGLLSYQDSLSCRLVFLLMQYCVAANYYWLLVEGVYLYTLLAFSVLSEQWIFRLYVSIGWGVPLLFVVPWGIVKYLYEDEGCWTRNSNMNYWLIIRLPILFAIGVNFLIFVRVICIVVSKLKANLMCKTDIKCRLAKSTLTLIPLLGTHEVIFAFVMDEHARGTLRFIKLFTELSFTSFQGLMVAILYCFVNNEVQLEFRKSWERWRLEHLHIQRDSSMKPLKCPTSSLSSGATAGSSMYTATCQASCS
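Inverse agonism was detected as reduced cAMP-driven luciferase luminescence after 24 h compound treatment. The cells were HEK293 clones expressing constitutively active human GLP-1R with the reporter. Reporter-only and GPR119 cell lines served as counterscreen controls.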
HEK293 tox = qHTS of GLP-1 Receptor Inverse Agonists: Cytotox Screen; HEK293 cAMP-luciferase reporter cells, luminescence, 24 h; Potency, µM (top dose mostly 38.3 µM), for inactives: at the top dose activity change, negative = inhibition, hits mostly inhibitors; hit rate 0.13% among 410,000; AID 624418, 2012;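 further: loss of luciferase light is scored as toxicity; potency means the concentration at half of the fitted maximal effect; on the % scale 0 is the no-effect control and ±100 the full control effect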
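To flag toxic compounds, the library was rerun on cells for 24 hr at 37 deg C and 5% CO2. Viability-linked luminescence was captured 12 min after adding luciferase detection reagent.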
p53 reactivation = qHTS assay for re-activators of p53 using a Luc reporter. hit rate 0.063% among 320,000. H1299 p53-A138V BP100-luciferase reporter, luminescence, 24 h. Potency, µM (titrated, usually from 92.2 µM), without a hit: top-dose activity change, positive = activation, hits mostly activators; further: potency means the concentration at half of the fitted maximal effect; % of control where 0% means no effect; nearly all actives have a fitted effect of over 45% in size
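p53-null H1299 cells stably carrying temperature-sensitive p53-A138V and a BP100-luciferase reporter were pinned with compounds (4-point, 1:5 series) and held 24 hrs at 37 deg C. Luminescence was read 10 min after detection reagent.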
LDHA block = qHTS assay for inhibitors of human lactate dehydrogenase; L-lactate dehydrogenase A chain (Homo sapiens), P00338; purified LDHA, NADH/diaphorase-resazurin fluorescence; stronger effect = lower value; activity change, % (values are at about 110 or 230 µM); hit rate 0.15% among 480,000; AID 1347041, 2019; in the data active means activity change below about -30%; inconclusive means mostly about -25% to -30%;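 further: plate controls were DMSO wells for no effect and wells without enzyme for full effect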
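Human LDH5 (2 nM) was incubated with 0.06 mM NADH and 0.2 mM pyruvate for 5 min at room temperature in Tris pH 7.4. Remaining NADH was coupled through diaphorase/resazurin, and resorufin fluorescence was read at 0 and 20 min.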
ClpP mod = qHTS Assay for Activators of ClpP. hit rate 1.9% among 340,000. purified B. subtilis ClpP, FRET peptide cleavage, 20 min. ATP-dependent Clp protease proteolytic subunit (Bacillus subtilis (strain 168)), P80244. AID 651965, 2013. Potency, µM (doses to about 57.5 µM), for inactives: at the top dose activity change, negative = active; active means well fitted falling curve with a large enough effect; inconclusive means small, poorly fitted or top-dose-only effect; inactive means no such curve, though single readings can be large or run the other way; further: potency means the concentration at half of the fitted maximal effect; the source files actives as falling curves though it sought activators and does not explain the sign; nearly all actives have a fitted effect of over 65% in size
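Buffer: 100 mM Tris/HCl pH8, 100 mM KCl, 0.05% low protease BSA, 2.5% glycerol, 0.01% Tween-20. ClpP 10 microg/mL final; 20 min RT; delta FRET normalized to ADEP and DMSO controls.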
GLP1R ag = qHTS of GLP-1 Receptor Agonists; hit rate 0.007% among 380,000; Glucagon-like peptide 1 receptor (Homo sapiens), P43220; AID 624172, 2012; Potency, µM (titrated, usually from 45.6 µM), inactives show at the highest dose activation, most hits filed as activators; HEK293 GLP-1R CRE-luciferase, luminescence, 4-6 h; cells express a hypersensitive GLP-1R form; further: potency means the concentration at half of the fitted maximal effect; % of control where 0% means no effect
* marks the source's active call; other numbers are inactive results; ? = inconclusive; nt = no result shown; [ ] = another dose, or the depositor's remark. Rows were chosen to be rich in hits. Some 2.9% of all compounds tested hit in one or more screens of this group. Unless noted, the call rests on the fitted dose curve; in most records, active means well fitted curve in the direction sought with a large enough effect; inconclusive means small, poorly fitted or top-dose-only effect, or another doubt; inactive means no such curve, though single readings can be large; an effect the other way counts as inactive or inconclusive.

SMILES	GLP-1R inv ag	HEK293 tox	p53 reactivation	LDHA block	ClpP mod	GLP1R ag
COc1ccc(CC(=O)Nc2nc(-c3ccc(F)c(F)c3)cs2)cc1	11µM*	-1%	1%	-4	nt	8%
Cc1ccc(N2CCN(C(=O)N3CCCC3)CC2)cc1C	-8%	5%	3%	0	-6%	12%
Cc1cccc(NS(=O)(=O)c2cccs2)n1	5%	2%	4%	2	20µM*	-1%
CN(C)S(=O)(=O)c1cccc(NC(=O)c2ccccc2OCc2ccc(F)cc2)c1	?	-2%	2%	-2	20µM*	17%
CCC(C)Cn1cnc2c(SCc3ccccc3F)nc(N)nc21 (centres undefined)	?	-5%	nt	-7	nt	25%
Cc1ccccc1C(=O)Nc1sc2c(c1C(=O)N1CCN(C)CC1)CCCC2	nt	nt	nt	-2	nt	nt
CN(C(=O)COC(=O)C1CSC2(C)CCC(=O)N12)c1ccccc1 (centres undefined)	6%	20%	1%	-10	28µM*	-3%
COc1ccc(S(=O)(=O)N(CC(=O)N2CCN(c3ccccc3OC)CC2)c2ccccc2)cc1	10µM*	-10%	7%	4	1%	-3%
CCC(C(=O)Nc1ccc(F)cc1F)n1nc(-c2ccccc2)c2c(c1=O)CCCC2 (centres undefined)	?	-4%	nt	-4	0%	nt
O=C(c1cc2ccccc2o1)N(Cc1nnc(-c2ccccc2Cl)o1)C1CC1	-9%	4%	12%	-10	-5%	4%
CNc1nc(SCc2ccccc2Cl)nc2c1CCCC2	10µM*	-17%	-5%	-1	-3%	2%
CN1c2ccccc2C(C)(C)C12C=Cc1cc(O)ccc1O2 (centres undefined)	?	-28%	4%	17	-1%	4%
O=C(O)/C=C/c1cnc2ccccc2n1	16%	-5%	1%	-2	nt	-4%
CNc1oc(-c2cccc3ccccc23)nc1C#N	7%	20%	14%	3	16µM*	19%
Cc1ccc(-n2nc(CO)c(C(=O)NCc3cccs3)n2)cc1C	-20%	2%	nt	-8	28µM*	nt
CCOC(=O)c1cnc2ccc(C)cc2c1Nc1ccc(OCc2ccccc2Cl)cc1	11µM*	0%	nt	-3	0%	nt
O=C(Nc1ccccc1)N1CCc2c([nH]c3ccccc23)C1C(F)(F)F (centres undefined)	2.8µM*	8%	-6%	0	nt	2%
Cc1cccc(Oc2ccc(S(=O)(=O)N3CCCCC3)cc2N)c1	10µM*	-16%	-3%	-4	-3%	19%
Oc1ccc(Cl)cc1CNc1cnc2ccccc2c1	10µM*	-6%	-21%	1	4%	2%
O=C(/C=C/c1ccco1)Oc1cc(Br)cc(/C=N/NC(=O)c2ccccc2O)c1	?	-6%[1.53 µM]	?	6	-11%	-14%
Cc1sc2ncn(CCC(=O)NCc3ccc(CN4CCCCC4)cc3)c(=O)c2c1C	nt	nt	nt	-4	nt	nt
COc1ccc(C(=O)Nc2cccc(C(=O)NCc3ccccc3)c2)cc1	-29%	-23%	2%	-12	-1%	3%
COCCn1c(SCC(=O)Nc2ccc(NC(=O)c3ccco3)c(OC)c2)nc2ccccc2c1=O	0%	?	-9%	2	-65%	-3%

Screening data (PubChem)
